Assay outcomes from PubChem.
L3MBTL1 block – L3MBTL1 (human) inhibition; AID 485360; AlphaScreen L3MBTL1–H3K9me1 peptide binding; Q9Y468; Potency, µM (titrated, usually from 57.1 µM), hits mostly inhibitors; 230,000 compounds, 0.66% hits; further: nearly all actives have a fitted effect of over 60% in size
Target sequence (Q9Y468 whole entry, looked up): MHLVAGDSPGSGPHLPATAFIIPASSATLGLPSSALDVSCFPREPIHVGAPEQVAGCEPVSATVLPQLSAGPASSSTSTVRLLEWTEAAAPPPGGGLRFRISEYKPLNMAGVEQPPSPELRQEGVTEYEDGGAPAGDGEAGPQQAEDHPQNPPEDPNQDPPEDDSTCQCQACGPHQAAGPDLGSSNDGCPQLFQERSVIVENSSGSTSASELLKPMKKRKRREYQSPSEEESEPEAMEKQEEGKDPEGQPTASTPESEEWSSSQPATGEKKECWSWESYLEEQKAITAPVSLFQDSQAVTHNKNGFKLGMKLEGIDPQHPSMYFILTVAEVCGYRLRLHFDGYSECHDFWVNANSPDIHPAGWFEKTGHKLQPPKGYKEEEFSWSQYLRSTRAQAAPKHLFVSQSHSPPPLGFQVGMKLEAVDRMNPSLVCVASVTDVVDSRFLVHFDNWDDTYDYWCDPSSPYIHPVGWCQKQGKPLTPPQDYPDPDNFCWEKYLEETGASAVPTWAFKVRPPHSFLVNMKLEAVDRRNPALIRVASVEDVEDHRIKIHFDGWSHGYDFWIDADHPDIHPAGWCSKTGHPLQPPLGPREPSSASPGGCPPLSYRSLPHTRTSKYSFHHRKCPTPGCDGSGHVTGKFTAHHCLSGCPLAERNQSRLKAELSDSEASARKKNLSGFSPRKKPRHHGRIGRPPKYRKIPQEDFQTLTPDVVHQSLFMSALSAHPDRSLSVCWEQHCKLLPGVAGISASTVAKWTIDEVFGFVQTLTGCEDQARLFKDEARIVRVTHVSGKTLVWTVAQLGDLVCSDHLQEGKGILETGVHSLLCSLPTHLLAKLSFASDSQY
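AlphaScreen proximity signal between nickel-chelate acceptor and streptavidin donor beads (final 10 ug/mL) reports binding of 50 nM L3MBTL1 to 75 nM biotin-H3 K9me1 peptide; complex incubated with compounds 30 min at room temperature; cefsulodin titration as control.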
JMJD2A Tudor inh – JMJD2A Tudor domain (human) inhibition; O75164; AlphaScreen JMJD2A-Tudor / H3K4me3 peptide binding; Potency, µM (top dose mostly 114 µM), usual class: inhibitors; 390,000 compounds, 4.4% hits; AID 504339; further: nearly all actives have a fitted effect of over 50% in size
G9a inh-1 – G9a (human) methyltransferase inhibition; G9a H3K9 monomethylation, AlphaScreen, 2 h; Q96KQ7; 350,000 compounds, 8.8% hits; Potency, µM (titrated, usually from 102 µM), hits mostly inhibitors; further: nearly all actives have a fitted effect of over 75% in size
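Signal arises when biotinylated H3K9 peptide, once monomethylated, bridges streptavidin donor and antibody-captured acceptor beads. Enzyme at 20 nM was preincubated 15 min with test compounds; peptide 500 nM and SAM 20 uM then reacted for 2 h.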
HP1b binding inh – inhibitors of HP1-beta chromodomain binding to methylated histone tails; AlphaScreen HP1-beta / biotin-H3K9me3 peptide binding; Potency, µM (doses to about 114 µM), actives largely listed as inhibitors; P83916; 390,000 compounds, 0.56% hits; further: nearly all actives have a fitted effect of over 70% in size
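HP1-beta protein (50 nM final) preincubated 30 min at room temperature with biotinylated H3(1-18)K9me3 peptide (50 nM) in PBS pH 7.4, 0.01% Tween-20, then compound added for 30 min. AlphaScreen streptavidin donor/nickel chelate acceptor beads (10 ug/mL final), 30 min dark, luminescence read.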
BAZ2B block – BAZ2B (human) inhibition; 360,000 compounds, 4.4% hits; AID 504333; AlphaScreen BAZ2B-H3K14Ac peptide displacement; Q9UIF8; Potency, µM (titrated, usually from 114 µM), hits mostly inhibitors; further: nearly all actives have a fitted effect of over 60% in size
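Protein-peptide AlphaScreen: BAZ2B 50 nM, b-H3K14Ac 50 nM, 1x PBS pH 7.4 + 0.01% Tween-20. Preincubation 30 min RT; cpd 30 min RT (top 110 uM); beads 20 min RT, light-protected.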
JMJD2E inh – confirmation of inhibitors of human JMJD2E demethylase | Recombinant JMJD2E, FDH-coupled NADH fluorescence (FDH is formaldehyde dehydrogenase) | shares compounds with JMJD2A Tudor inh | 140 compounds, 93% hits | Potency, µM (titrated, usually from 56.8 µM), actives largely listed as inhibitors
FDH counter – FDH (Pseudomonas putida) inhibition counter-screen; shares compounds with JMJD2A Tudor inh; FDH enzyme assay, NADH fluorescence kinetic; Potency, µM (titrated, usually from 56.7 µM), hits mostly inhibitors; 140 compounds, 10% hits; AID 2680
G9a inh-2 – confirmation of human histone methyltransferase G9a inhibitors. shares compounds with JMJD2A Tudor inh. G9a H3K9 monomethylation, AlphaScreen, 2 h. Potency, µM, hits mostly inhibitors. 370 compounds, 89% hits; further: nearly all actives have a fitted effect of over 65% in size
Of the large screens only hits and unclear results are named; the others gave an inactive call (follow-up assays come after a bar, where shown). Rows were chosen to be rich in hits. Some 11% of all compounds tested hit in one or more screens of this group. The call rests on the fitted dose curve; in most records, active means well fitted curve in the direction sought with a large enough effect; inconclusive means small, poorly fitted or top-dose-only effect, or another doubt; inactive means no such curve, though single readings can be large; an effect the other way counts as inactive or inconclusive.

CCn1nnnc1NCc1ccc(N2CCCC2)cc1	JMJD2A Tudor inh 20µM, G9a inh-1 inconclusive, HP1b binding inh inconclusive | G9a inh-2 10
COc1ccc(C(=O)NNC(=O)CSc2nc(C(C)C)nc3ccccc23)cc1	none (no result: L3MBTL1 block)
Cn1c(SCC(=O)NC(C)(C)C)nnc1-c1cccc(NC(=O)c2ccccc2F)c1	JMJD2A Tudor inh inconclusive, G9a inh-1 inconclusive (no result: L3MBTL1 block) | G9a inh-2 1.4
COCc1cc(CN2CCCC2)c(O)c2ncccc12	L3MBTL1 block 10µM, JMJD2A Tudor inh 8.9µM, G9a inh-1 inconclusive, BAZ2B block 3.2µM | JMJD2E inh 7.9µM | FDH counter inactive
Cc1ccc(C(C[N+](=O)[O-])c2c(C)[nH]n(-c3ccccc3)c2=O)cc1 (configuration not stated)	G9a inh-1 inconclusive, BAZ2B block inconclusive
O=C(NCc1ccco1)c1cc(-c2ccccc2)c(N2CCOCC2)s1	G9a inh-1 inconclusive (no result: L3MBTL1 block)
COc1ccc(-n2c(Cc3cccn3C)nnc2SCC(=O)NC2CCCCC2)cc1	G9a inh-1 inconclusive
CCOC(=O)/C(C#N)=C1/CCCCCN1C	none
CCN(C(=O)CSc1nnc(Nc2cccc(C)c2C)s1)C1CCS(=O)(=O)C1 (configuration not stated)	none
COc1cc(C2Nn3c(nnc3-c3ccccc3OC)S2)ccc1O (configuration not stated)	JMJD2A Tudor inh 2.2µM, G9a inh-1 0.63µM, HP1b binding inh inconclusive | G9a inh-2 0.25
NS(=O)(=O)c1ccc(CCNC(=O)c2ccc(-c3ccccc3)cc2)cc1	none
Cc1ccccc1-c1cncnc1Nc1ccccc1	none (no result: L3MBTL1 block, JMJD2A Tudor inh, HP1b binding inh, BAZ2B block)
CCOc1cccc2oc(-c3ccccc3Cl)cc(=O)c12	none (no result: L3MBTL1 block, JMJD2A Tudor inh, HP1b binding inh, BAZ2B block)
O=C(CSc1ncn[nH]1)c1cccc([N+](=O)[O-])c1	JMJD2A Tudor inh 28µM, G9a inh-1 25µM | JMJD2E inh 10µM | FDH counter 0.89µM
Oc1c(CN2CCOCC2)ccc2ccccc12	JMJD2A Tudor inh inconclusive, G9a inh-1 2.2µM | G9a inh-2 1.3
Cn1cc(/C=N/NC(N)=S)c2ccccc21	none
